Screening results: PubChem BioAssay, National Center for Advancing Translational Sciences (NCATS)
Shown is part of a subset that was picked to be rich in hits.
BLM inh – Bloom syndrome helicase (human) inhibition; AID 2528; P54132; Potency, µM (series often up to 56.1 µM), for inactives: at the top dose activity change, negative = inhibition, most hits filed as inhibitors; actives 0.2% (n = 350,000); recombinant BLM DNA unwinding, fluorescence dequenching;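 further: plate controls were vehicle for no effect and no enzyme for full effect; nearly all actives have a fitted effect of over 35% in size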
JMJD2E inh – inhibitors of human JMJD2E histone demethylase. AID 2147. actives 1.6% (n = 230,000). Potency, µM (highest dose often 57.1 µM), for the others: at the highest dose activity change, negative = inhibition, hits mostly inhibitors. B2RXH2. JMJD2E catalytic domain, FDH-coupled NADH fluorescence (FDH is formaldehyde dehydrogenase);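 further: 0% = wells with enzyme and -100% = buffer wells without enzyme; nearly all actives have a fitted effect of over 50% in size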
Target sequence (B2RXH2 1-337 limits assumed): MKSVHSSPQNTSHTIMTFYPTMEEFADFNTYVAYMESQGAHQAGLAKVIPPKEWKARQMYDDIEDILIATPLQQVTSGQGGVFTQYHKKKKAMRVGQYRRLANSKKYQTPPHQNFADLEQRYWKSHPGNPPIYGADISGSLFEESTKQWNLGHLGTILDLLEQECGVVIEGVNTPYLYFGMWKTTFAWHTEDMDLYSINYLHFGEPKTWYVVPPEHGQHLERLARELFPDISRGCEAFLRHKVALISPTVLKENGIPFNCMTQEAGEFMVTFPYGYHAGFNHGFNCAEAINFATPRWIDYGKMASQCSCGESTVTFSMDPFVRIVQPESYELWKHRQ
L3MBTL1 inh – blocks human L3MBTL1; actives 0.66% (n = 230,000); Q9Y468; AlphaScreen L3MBTL1–H3K9me1 peptide binding; Potency, µM (titrated, usually from 57.1 µM), for inactives: top-dose activity, negative = inhibition, usual class: inhibitors; further: nearly all actives have a fitted effect of over 60% in size
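First, the protein-peptide complex forms for 30 min at room temperature (L3MBTL1 50 nM, biotinylated H3K9me1 peptide 75 nM). Next, compounds are pin-transferred and incubated 30 min. Finally, AlphaScreen beads are added and read after 30 min.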
RECQ1 helicase – inhibitors of human RECQ1 DNA helicase. P46063. RECQ1 DNA unwinding, red fluorescence kinetic read. Potency, µM (titrated, usually from 57.3 µM), inactives show at the highest dose activity, negative = inhibition, hits mostly inhibitors. actives 0.54% (n = 240,000). AID 2549;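 further: plate controls were vehicle for no effect and no enzyme for full effect; nearly all actives have a fitted effect of over 30% in size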
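50 nM RECQ1T1 preincubated 15 min with compound in Tris pH 8.0 buffer with MgCl2, DTT, Tween-20 and 2.5 ug/ml poly(dI-dC); started with 200 nM TAMRA/BHQ-2 forked duplex and 2 mM ATP. Unwinding read as fluorescence (525/598 nm), two reads 2 h apart.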
APE1 inh – inhibitors of human APE1 endonuclease; P27695; recombinant APE1, TAMRA/BHQ-2 abasic DNA cleavage fluorescence; Potency, µM (top dose mostly 65.8 µM), for inactives: at the top dose activity change, negative = inhibition, most hits filed as inhibitors; actives 0.35% (n = 350,000); AID 2517;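 further: plate controls were vehicle for no effect and reference inhibitor for full effect; nearly all actives have a fitted effect of over 55% in size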
Target sequence (P27695 whole entry, looked up): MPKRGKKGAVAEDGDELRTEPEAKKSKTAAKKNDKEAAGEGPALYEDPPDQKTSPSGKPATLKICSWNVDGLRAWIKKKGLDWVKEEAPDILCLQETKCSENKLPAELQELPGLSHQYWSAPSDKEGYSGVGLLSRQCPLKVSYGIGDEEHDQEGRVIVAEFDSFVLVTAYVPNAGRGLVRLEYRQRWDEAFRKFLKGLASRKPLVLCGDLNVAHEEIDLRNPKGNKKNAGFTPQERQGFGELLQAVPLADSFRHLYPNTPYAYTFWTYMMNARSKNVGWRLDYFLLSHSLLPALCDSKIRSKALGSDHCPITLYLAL
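Quantitative HTS: incision of a TAMRA/BHQ-2 double-stranded substrate bearing a tetrahydrofuran abasic site by 0.75 nM APE1 raises fluorescence. Substrate 50 nM final, added after 15 min compound preincubation at room temperature; progress as third-minus-first kinetic read difference.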
GoLoco inh red – RGS12 GoLoco-Gai1 interaction inhibition. Gai1:RGS12 GoLoco peptide FP, rhodamine, 10 min. P63096. AID 880. actives 0.44% (n = 230,000). Potency, µM (top dose mostly 61.6 µM), without a hit: at the highest dose activity, negative = inhibition, hits mostly inhibitors; active means well fitted inhibition curve with a large enough effect, not every such curve was filed as active; inactive means no such curve, though single readings can be large or run the other way; further: nearly all actives have a fitted effect of over 30% in size
Active calls of the source: *; i = inactive; ? = inconclusive; / = not tested or not shown; ! = not confirmed by another sample; [ ] = remark or other dose. Unless noted, the call rests on the fitted dose curve; in most records, active means well fitted curve in the direction sought with a large enough effect; inconclusive means small, poorly fitted or top-dose-only effect, or another doubt; inactive means no such curve, though single readings can be large; an effect the other way counts as inactive or inconclusive. Unless noted, on the % scale 0 is the no-effect control and ±100 the full control effect; potency means the concentration at half of the fitted maximal effect.

SMILES	BLM inh	JMJD2E inh	L3MBTL1 inh	RECQ1 helicase	APE1 inh	GoLoco inh red
COc1cccc(CNC(=O)c2ccc3c(c2)nc2n3CCOC2)c1	1%	/	/	/	/	/
CC1=NN(c2ccc(C(=O)O)c(N)c2)C(=O)C1	39%	?	/	-24%	2µM*	-13%
CC(NC(=O)COC(=O)c1cc(NS(=O)(=O)c2ccc(Cl)c([N+](=O)[O-])c2)ccc1O)C1CC2CCC1C2 (stereo not drawn)	-15%	3%	-9%	-9%	-12%	6%
CC1=NN(c2ccccc2)C(=O)C1/C=C1\NC(=S)NC1=O (stereo not drawn)	0%	?	/	4%	5%	61%
C[C@@H]1C=C[C@](Cc2ccccc2)(C(=O)NCCN2CCOCC2)N1C(=O)c1ccccc1	0%	8%	/	-1%	-2%	7%
COC(=O)c1ccc(CN2[C@@H]3C[C@@H](O)CC[C@@H]3C[C@H]2C(=O)OC)cc1	1%	-4%	/	-2%	-1%	2%
O=C1/C(=C/c2ccc(O)c(O)c2)SC(=S)N1Nc1ccccc1	?	?	/	14µM*	70%	265%
CCN1/C(=C/C(C)=C/c2sc3ccccc3[n+]2CC)Sc2ccccc21	?	-13%	/	13µM*	-14%	-134%
C=CCn1c(=NC(=O)c2ccc(S(=O)(=O)N3CCCc4ccccc43)cc2)sc2cc(S(N)(=O)=O)ccc21	-13%	0%	-7%	-2%	?	6%
COc1ccc(C(=O)OCC[N+]2(C)CCCCC2)cc1	-1%	-9%	/	-5%	7%	13µM*
Cc1nnc(SCC(=O)Nc2nc(-c3ccccc3)cs2)n1N	-2%	2%	7%	i	-4%	4%
CCOc1ccc(C(=O)c2ccc(OC)c(O)c2O)cc1	-1%	25µM*	/	i	13%	5%
CCn1c(NCc2cccc(Cl)c2)nc2ccccc21	-1%	/	/	/	/	/
CCn1c(/C=C/Nc2ccccc2)[n+](CC)c2ccc(Cl)cc21	-4%	-12%	-5%	-2%	3%	-3%
O=C(c1cccc([N+](=O)[O-])c1)N1CCOCC1	3%	?	12%	-4%	2%	5%
C=CCOC(=O)C1C(=O)CC(C)(O)C(C(=O)OCC=C)C1c1ccc(OCC)cc1 (stereo not drawn)	-1%	11%	32%	-11%	0%	-1%
Oc1ccc(N=C/C=C/c2ccc(Br)cc2)cc1-c1nc2ccccc2s1	-28%	14µM*	?	-6%	-7%	82%
CC(C)NCc1c(O)c(Br)cc2oc3c(c12)CCCC3	-1%	-9%	1%	i	1%	5.6µM*
CC(OC(=O)/C(C#N)=C/c1ccc(N(C)C)cc1)C(=O)N(C)c1ccccc1 (stereo not drawn)	/	/	20%	/	24µM*	/
COc1ccc2c(c1)-c1c(sn(-c3ccccc3)c1=S)C(C)(C)N2	-14%	-4%	32µM*	-9%	-1%	8%
O=C(O)c1ccc2c(c1)C1C=CCC1C(c1ccncc1)N2 (stereo not drawn)	-3%	14µM*	/	i	?	-14%
NC1=CC(=O)c2cccc3cccc1c23	-7%	?	-18%	-1%	-11%	32µM*
C(=C\c1ccco1)/C1=NN(c2ccccc2)C(c2ccco2)C1 (stereo not drawn)	-29%	?	21%	-17%	-2%	46%
Cc1cccc(N2CCN(Cc3nnc(-c4cccc(Br)c4)o3)CC2)c1C	-8%	/	/	/	/	/
N#C/C(=C\c1ccc(O)c([N+](=O)[O-])c1)c1nc2ccccc2s1	-10%	-17%	-10%	0%	-4%	31%
SMILES	BLM inh	JMJD2E inh	L3MBTL1 inh	RECQ1 helicase	APE1 inh	GoLoco inh red
C[n+]1cccc(/C=N/NC(=O)CC23CC4CC(CC(C4)C2)C3)c1	-3%	6%	/	-2%	5%	4µM*
Cc1cn2c(=O)c(S(=O)(=O)Nc3ccc(F)cc3F)c(C)nc2s1	-1%	/	/	/	/	/
O=C(CCSCc1cnn(-c2ccccc2)c1-n1cccc1)NCc1ccc(Cl)cc1	-3%	/	/	/	/	/
CCOC(=O)CSc1nn(C)c(=S)s1	1%	-8%	2%	-9%	10%	-3%
C=C1C2CC[C@]3(CCC4[C@@]5(C)CCC[C@@]4(CN(CCO)C5)[C@@H]3C2)[C@@H]1O (stereo partly drawn)	-10%	3%	/	6%	-5%	1%
CN(C)c1nc(N/N=C/c2ccccc2O)nc(Nc2ccc(F)cc2)n1	?	28µM*	/	-28%	-9%	-2%
COc1cccc(/C=N/N2C(=O)CSC2=S)c1O	-6%	-4%	25µM*	3%	2%	158%
CCN(CC)c1ccc(/C=N/NC(=O)c2ccoc2C)c(O)c1	-6%	11µM*	-14%	-6%	?	4%
C=CCn1c(NC(=O)c2ccco2)c(S(=O)(=O)c2ccccc2)c2nc3ccccc3nc21	-8%	?	-12%	-18%	11%	-7%
Cc1ccccc1/C=N/n1c(-c2ccccn2)n[nH]c1=S	3%	-14%	22µM*	-4%	1%	14%
Cc1ccc(/C=c2/sc3nnc(-c4ccccc4Cl)n3c2=O)o1	?	-1%	?	-15%	?	68%
O=C(Cn1nnc(-c2cc(C(F)(F)F)cc(C(F)(F)F)c2)n1)NNC(=S)Nc1ccc(Cl)cc1	18µM*	?	-23%	5%	-1%	11%
Oc1c(CN2CCOCC2)cc(COCc2ccccc2)c2cccnc12	-4%	25µM*	?	0%	1%	-14%
O=C1CCCC(O)=C1N=Nc1ccc2c(c1)OCO2	-1%	0%	-15%	-1%	-1%	10%
Nc1ccc(O)c(C(=O)O)c1	-13%	?	/	7.1µM*	7.1µM*	3%
C#CCCCCCCC#CCN(C)C	-1%	16µM*	-6%	0%	3%	-8%
CCn1cc(C(=O)NCCCOC(C)C)c(=O)c2cc(S(=O)(=O)N(C)C3CCCCC3)ccc21	-1%	/	/	/	/	/
O=C(CCN1CCC(c2ccccc2)C1)c1ccccc1 (stereo not drawn)	2%	-5%	2%	i	0%	-2%
COC(=O)c1[nH]c2ccccc2c1NC(=O)/C=C/c1ccc2c(c1)OCO2	0%	-4%	-2%	-5%	11%	3%
O=C(O)c1cc2cc(Cc3cccnc3)ccc2o1	4%	0%	/	-8%	-2%	28µM*!
